The supplement of paper PMC6555819

Legend:
Test in all cases: PBM binding z-score (relative to random genomic background probes); higher = stronger binding; sequences stand for … in GC…GCGATTGACAGCGTAGAATGAAGG
[1] = tested on: RARb homodimer (NR concentration 270 nM)
In short: (§1)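 Ligand-free nuclear receptor dimers were bound for 1 h to custom Agilent 4×180K protein-binding microarrays. Detection used antibodies against each partner (one per run). Binding z-scores rest on regression-normalized fluorescence, with random background probes as the reference.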

[2] = tested on: RARg:RXRa (NR concentration 270 nM, RXRa partner concentration 90 nM)
In short: as §1

[3] = tested on: RARg homodimer (NR concentration 270 nM)
In short: as §1

[4] = tested on: RXRa DBDmut IVT, anti-RXR (DBD mutation: RXRa K156A/R161A, NR concentration 90 nM)
In short: as §1

[5] = tested on: RXRa homodimer (NR concentration 180 nM)
In short: as §1

[6] = tested on: THRa:RXRa (NR concentration 90 nM, RXRa partner concentration 90 nM)
In short: as §1

[7] = tested on: THRa homodimer (NR concentration 90 nM)
In short: as §1

[8] = tested on: VDR homodimer (NR concentration 270 nM)
In short: as §1

Row | Sequence | PBM binding z-score [1] | PBM binding z-score [2] | PBM binding z-score [3] | PBM binding z-score [4] | PBM binding z-score [5] | PBM binding z-score [6] | PBM binding z-score [7] | PBM binding z-score [8]
1 | AGAACGAGGGGACGCTGAGTTGATAGCAGAGTAG | 0.0721 | 0.0507 | 0.265 | 0.401 | -0.0794 | 0.202 | -0.233 | 1.16
2 | CTCGAAAGGTCGTGATCAGGTGAGTATACCAAAC | 2.66 | 4.85 | 3.85 | 1.9 | 4.72 | 4.04 | 0.717 | 0.668
3 | ATCGCTAGGTAACCAAGTTCAGTGAATGCCGAAC | 0.915 | 0.229 | 0.277 | 0.0688 | 0.062 | 0.934 | -0.378 | 1.7
4 | ATCTCTAGGTAAAGTTGAGTGAAAGATCGATAGA | -0.112 | 0.406 | 0.593 | -0.00419 | 0.495 | 0.689 | -0.246 | 0.103
5 | TGAATGAGGTTGTAAGATCAGGGAACGTTGCAAA | -0.435 | -0.0347 | 0.0621 | -0.583 | 0.396 | 0.192 | -0.364 | -0.21
6 | ACTTACGGGTCAACTAGGTTATAGCACGCGTATA | 3.63 | 5.71 | 5.16 | 2.08 | 5.82 | 3.52 | 0.857 | 2.03
7 | TCAGACAGGTGAAGGGAACTCAGGTACGCAGTCG | 0.93 | 0.546 | 0.498 | 1.36 | 0.877 | 0.891 | 0.717 | 0.463
8 | CAGCCTAGGACAGGGCCAGTATAGGAGGAACGTT | -0.1 | -0.205 | 0.0959 | -0.669 | -0.283 | 0.127 | -0.164 | -0.467
9 | ACAGACAGGTGGGTGAAGGTAACTCAGCTGGACG | 0.378 | 0.052 | 0.248 | -0.598 | 0.193 | 0.52 | -0.174 | -0.176
10 | GGAACGAGGGCATTCGAGTTGCTAGCATGGCGAT | 0.541 | 0.857 | 1.12 | 2.88 | 0.425 | 2.25 | -0.87 | 2.87
11 | ACAGACAGGTGATGAAGGTTACTCAGGCTATCAT | 1.16 | 0.777 | 0.687 | 0.104 | 0.748 | 0.904 | 0.139 | 0.291
12 | GCTGCTAGGTCAGGTTGGCCAGCTAACGGGTACG | 2.23 | 2.48 | 3.46 | -0.0229 | 0.917 | 1.46 | 0.0199 | 0.0457
13 | TCAAATAGGTAAACAGGTGAAAGTCCGTAAGTTA | 0.737 | 0.645 | 0.221 | 1.46 | 1.15 | 0.783 | 0.141 | 0.236
14 | CTCGACAGGTCGGTTGAGGTGAGTATACGGATAA | 0.715 | 0.769 | 0.825 | -0.127 | 0.289 | 4.41 | 1.11 | 0.012
15 | ACAGACTGGTGAGTGAAGGTAACTCAGCTGGACG | -0.42 | -0.303 | -0.112 | -0.514 | -0.182 | 0.0338 | -0.517 | -0.299
16 | ACTTACGGGTCAACGAGGTTATAACACGCGTATA | 3.71 | 5.74 | 5.07 | 3.22 | 6.33 | 4.34 | 1.32 | 4.13
17 | CAGCCTAGGTCAGGGCCAGTATAGGAGGAACGTT | 2.58 | 3.08 | 3.8 | -0.416 | 1.54 | 2.11 | 0.526 | -0.18
18 | GTACCAAGGTGAATATGTCGTTGATGAGTAGGCG | 0.432 | 0.746 | 0.888 | -0.0689 | 0.5 | 1.34 | 0.837 | 0.112
19 | AATACAGGGTCATCGAAGGCCAGAGTACGCACAG | 3.74 | 5.74 | 5.31 | 3.38 | 6.7 | 4.62 | 1.43 | 3.66

Row | Sequence | PBM binding z-score [1] | PBM binding z-score [2] | PBM binding z-score [3] | PBM binding z-score [4] | PBM binding z-score [5] | PBM binding z-score [6] | PBM binding z-score [7] | PBM binding z-score [8]
20 | AGAATAAGGTTAAGATCAGGGAAACAGAATACAT | 1.25 | 2.16 | 1.8 | 0.838 | 2.38 | 2.66 | 1.26 | 0.515
21 | CGTCAAAGTTCAAGGTAACTTAACAGAAAGCAGC | 3.81 | 5.06 | 6.29 | 4.24 | 4.36 | 2.71 | 0.957 | 2.74
22 | CCTTGCGGGTCACTCCAGGTTATAGCATCGGAGT | 2.74 | 3.99 | 3.63 | 1.43 | 3.78 | 4.98 | 0.573 | 1.2
23 | CCAACTGGGCCATCAGGTCATTGATATCAACGTT | 2.79 | 2 | 2.2 | 0.763 | 1.46 | 3.19 | 3.32 | 2.04
24 | GCGACTTGGGCAAAGCAGGTTACCATAAGGTTGG | -0.0673 | -0.0478 | -0.407 | -0.506 | 0.218 | 1.39 | -0.348 | -0.774
25 | CCTACTGCGCCATTCAGAGGTCATTGATCATATG | 3.92 | 3.36 | 2.53 | 1.73 | 3.92 | 3.37 | 2.07 | 3.47
26 | TAGCCTAGGTCAGATCGGGCCAGTATACGCTATA | 2.17 | 2.61 | 3.1 | -0.634 | 1.44 | 4.09 | 0.0638 | -0.176
27 | GCTCGGAGGACAAGGTCGGAGCTTTGTCCGTAGA | 0.998 | 0.842 | 1.11 | -0.395 | 0.103 | 1.37 | 0.277 | -0.608
28 | CCTATTTGGTCAGGAGGTCACACACCGGATATGA | 4.24 | 5.12 | 4.67 | 1.25 | 5.03 | 3.54 | 2.66 | 2.61
29 | CCTAGTGGGCCACGAAAGGTCATTGATTCAGTGA | 4.68 | 4.71 | 4.64 | 0.0516 | 5.09 | 3.82 | 0.453 | 1.99
30 | AGAATGAGGTTAAGATCAGGGAGACAGAATACAT | 1.15 | 1.94 | 1.5 | 1.06 | 2.49 | 2.55 | 0.979 | 0.818
31 | CGTACTGGGCCACGAAAGGTCATTGATTCAGTGA | 4.58 | 4.97 | 4.48 | 0.97 | 5.18 | 3.83 | 1.09 | 2.78
32 | TCGAGTAGGTTAACAATGGGGCATTCAGCTTTCT | 0.737 | 1.49 | 0.51 | 0.509 | 0.809 | 0.284 | -0.587 | -0.182
33 | CCTACTGGGCCACGAACGGTCATTGATTCAGTGA | 1.91 | 0.72 | 1 | -0.535 | -0.0982 | 0.584 | -0.505 | -0.169
34 | ACTAGTTGGTCAGCTGAGGTCACACATAATTCGG | 4.45 | 4.1 | 4.13 | 1.13 | 3.93 | 4.88 | 5.2 | 3.19
35 | ACAGACAGGTGATGAAGGTAACTCACGCTATCAT | 0.275 | 0.28 | 0.546 | -0.0205 | 0.483 | 0.491 | -0.113 | 0.0793
36 | CCTACCGGGCCATTCAGAGGTCATTGATCATATG | 4.14 | 4.98 | 3.36 | 0.918 | 3.86 | 3.65 | 1.73 | 4.05
37 | CGTCCAAGGTAAAGGTCAGTGAAAGAGACTCGAA | 4.43 | 4.58 | 5.49 | 0.687 | 4.48 | 3.2 | 0.7 | 0.765
38 | AATCGGAGGACAAAGGTCAGAGCTACGCCAGTGA | 4.37 | 5.79 | 4.98 | 0.662 | 4.98 | 3.55 | 0.579 | 1.36

Row | Sequence | PBM binding z-score [1] | PBM binding z-score [2] | PBM binding z-score [3] | PBM binding z-score [4] | PBM binding z-score [5] | PBM binding z-score [6] | PBM binding z-score [7] | PBM binding z-score [8]
39 | ATCGAAAGGTCGTGAGGTGAGTATCCAGAAAGGC | 2.99 | 4.59 | 3.92 | 1.15 | 5.24 | 3.28 | 1.55 | 0.852
40 | CCTCGGAGGACAACAGGAGGTCAGAGGTGCCAGA | 3.4 | 3.47 | 3.16 | -0.191 | 2.1 | 2.88 | 0.822 | 1.13
41 | CCTAGTTGGTCAAGGTCATACACGCTATAGGTAC | 4.18 | 4.12 | 4.33 | 2.53 | 4.46 | 4.03 | 3.75 | 4.48
42 | GCGACTAGGGCAAAGCAGGTTACCATAAGGTTGG | 0.924 | 0.573 | 1.01 | -0.427 | 0.44 | 2.98 | 0.052 | -0.405
43 | GCGACTGGGGCAAAGCAGTTTACCATAAGGTTGG | 0.187 | 0.073 | 0.187 | 0.0079 | -0.0226 | 0.718 | -0.284 | -0.185
44 | AGCTCTAGGTAACCAAGTTCAGTGAATGCCGAAC | 1.25 | 0.159 | 0.348 | 0.428 | 0.269 | 1.14 | 0.629 | 2.43
45 | GGACCGAGGGCATTCGAGTTGATAGCATGGCGAT | 0.78 | 1.2 | 1.14 | 2.61 | 0.753 | 3.46 | -0.46 | 3.18
46 | TCATATAGGTAAATTCTAGGTGAAAGTCCGATCT | 0.708 | 0.737 | 0.439 | 1.81 | 0.907 | 2.11 | 1.11 | 0.726
47 | ATAGGTAGGTTAAGGGTCATTCAGGTTGGTTCGC | 4.42 | 5.12 | 3.74 | 2 | 6.15 | 3.71 | 2.58 | 4.7
48 | GCTGCTAGGTCAGGTTGGTCAGGTAACGGGTACG | 2.89 | 2.59 | 3.55 | 0.37 | 1.06 | 2.32 | 2.02 | 0.789
49 | ATATTTAGGTTATCGGGTCATTCAGTTTGCGCAT | 3.44 | 3.54 | 2.82 | 1.92 | 3.57 | 3.62 | 3.93 | 4.95
50 | TCATATATGTAAAGGTGAAAGTCGAACGATATGA | 1.45 | 1.45 | 1.16 | 0.622 | 2.19 | 1.19 | -0.594 | 0.112
51 | TAGCTTAGGTCAGATCGGGCCAGTATACGCTATA | 2.23 | 2.89 | 3.71 | -0.0319 | 1.47 | 4.3 | 0.376 | -0.357
52 | CCTTACGGGTCACTGACAGGTAATAGCATTTGGA | 2.83 | 5.08 | 4.26 | 1.55 | 4.7 | 2.64 | 0.085 | 0.456
53 | GCTGCCAGGTCAGGTTGGTCAGCTAACGGGTACG | 2.65 | 2.55 | 3.29 | 0.47 | 1.5 | 2.51 | 1.16 | 0.33
54 | CCTAGTTGGACAAGGTCACACACGCTATAGGTAC | 4.19 | 4.24 | 4.16 | 1.75 | 4.4 | 3.93 | 3.3 | 3.14
55 | AGTCAAAGTTCACCTAGGTAACGTAAGATATGCT | 4.16 | 5.65 | 6.29 | 4.26 | 4.86 | 3.51 | 0.406 | 3.86
56 | CTCGATAGGTCGGTTGAGGTGAGTATACGGATAA | 1.02 | 0.724 | 1.15 | -0.0462 | 0.554 | 4.73 | 1.19 | 0.0696
